Potency data for 40 compounds are collected here from PubChem BioAssay (Tox21).

Inconclusive results are not listed. Where a call stands in place of a potency, no number is given. The source made the active and inactive calls. Calls come from the whole dose curve.

Chain of Progesterone receptor (Homo sapiens) (P06401 whole entry, looked up): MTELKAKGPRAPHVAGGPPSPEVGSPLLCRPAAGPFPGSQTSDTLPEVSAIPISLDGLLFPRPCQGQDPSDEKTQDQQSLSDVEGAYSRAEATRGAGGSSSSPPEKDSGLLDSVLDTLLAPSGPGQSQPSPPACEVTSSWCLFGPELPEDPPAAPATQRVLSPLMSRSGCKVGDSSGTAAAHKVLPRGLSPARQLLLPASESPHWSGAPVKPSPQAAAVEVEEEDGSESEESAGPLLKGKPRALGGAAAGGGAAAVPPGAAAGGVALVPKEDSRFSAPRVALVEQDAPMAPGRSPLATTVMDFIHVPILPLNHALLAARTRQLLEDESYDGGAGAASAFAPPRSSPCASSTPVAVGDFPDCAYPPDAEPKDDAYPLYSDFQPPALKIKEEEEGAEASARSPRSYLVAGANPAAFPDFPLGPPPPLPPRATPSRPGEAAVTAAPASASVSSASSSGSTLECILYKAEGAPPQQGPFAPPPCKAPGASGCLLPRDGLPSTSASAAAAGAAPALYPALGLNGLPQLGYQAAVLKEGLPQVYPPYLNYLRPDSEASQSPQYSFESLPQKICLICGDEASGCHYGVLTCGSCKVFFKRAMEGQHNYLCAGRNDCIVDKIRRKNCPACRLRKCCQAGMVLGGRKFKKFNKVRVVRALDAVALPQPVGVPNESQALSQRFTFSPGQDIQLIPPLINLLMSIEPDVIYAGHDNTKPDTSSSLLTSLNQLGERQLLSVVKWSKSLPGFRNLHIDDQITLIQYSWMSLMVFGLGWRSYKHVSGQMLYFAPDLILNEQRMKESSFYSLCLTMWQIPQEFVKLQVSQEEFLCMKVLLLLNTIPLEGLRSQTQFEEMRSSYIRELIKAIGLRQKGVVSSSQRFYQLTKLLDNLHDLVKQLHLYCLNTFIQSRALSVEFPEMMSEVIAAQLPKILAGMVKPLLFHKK

This assay addresses Progesterone receptor (Homo sapiens) (UniProt P06401). Nature of the assay: qHTS assay to identify small molecule agonists of the progesterone receptor (PR) signaling pathway (AID 1346784). Note: nearly all actives have a fitted effect of over 30% in size. The note with it: PR-UAS-bla HEK293T, beta-lactamase FRET ratio, 16 h; series mostly up to 92.4 µM. The text has this:
U.S. Tox21 Program National Center for Advancing Translational Sciences [NCATS] NIH Chemical Genomics Center [NCGC] U.S. Environmental Protection Agency [EPA] National Institutes of Environmental Health Sciences [NIEHS] National Toxicology Program [NTP] U.S. Food and Drug Administration [FDA] […] Endocrine disrupting chemicals (EDCs) and their interactions with steroid hormone receptors like PR causes disruption of normal endocrine function. To identify the compounds that activate PR signaling, a PR-UAS-bla GripTite cell line i.e. PR-UAS-bla HEK 293T (Invitrogen, Carlsbad, CA, USA) containing a beta-lactamase reporter gene under the control of an Upstream Activator Sequence (UAS) was used to screen Tox21 10K compound library.
Tox21 Assay Protocol Summary: PR-UAS-bla HEK 293T cells were dispensed at 3,000 cells/5 uL of assay medium containing 2% charcoal stripped FBS per well into black wall/clear-bottom 1536-well plates using a Multidrop Combi (ThermoFisher Scientific, Waltham, MA) dispenser. After the assay plates were incubated at a 37C and 5% CO2 for 6hr, 23 nL of compounds dissolved in DMSO, positive controls or DMSO only was transferred to the assay plate by a Pintool station (Kalypsys, San Diego, CA). The plates were incubated at 37C and 5% CO2 for 16hr. Then 1 uL of LiveBLAzer B/G FRET substrate was added using a BioRAPTR FRD (Flying Reagent Dispenser, Aurora Discovery, San Diego, CA). After the plates were incubated at room temperature for 2 hours, fluorescence intensity was measured by an Envision plate reader (PerkinElmer, Shelton, CT).
Turning to `O=[N+]([O-])c1ccccc1CCO`, the Potency entry was “inactive”. In the case of `CC(C)CC(C)(C)C`, the Potency entry was “inactive”.

As for `CC(C)Oc1ccccc1O`, the Potency entry was “inactive”. For `CCCCCCCCOCCCN` the value was “inactive”; for `COc1ccc(C(=O)Nc2ccccc2)cc1[N+](=O)[O-]`, “inactive”.

For the compound `CC1(C)CC(=O)CC(C)(C)N1`, the Potency result was “inactive”.

Consider `CC(C)=CCC[C@H](C)CCO`, for which the Potency result was “inactive”. For `CC(Cc1ccccc1)(NC(=O)CN)c1ccccc1` (stereo not given) the value was “inactive”; for `OCC(O)c1ccccc1` (stereo not given), “inactive”. On to `Cc1cc(C)n(CO)n1`, for which the Potency result was “inactive”. In the case of `C/C(=C(\CCO)SS/C(CCO)=C(\C)N(C=O)Cc1cnc(C)nc1N)N(C=O)Cc1cnc(C)nc1N`, the Potency entry is “inactive”. The entry for `Nc1ncnc2c1ncn2[C@@H]1O[C@H](CO)[C@@H](O)[C@H]1O` is “inactive”; for `O=C(OCCN1CCOCC1)c1cccnc1Nc1cccc(C(F)(F)F)c1` it is “inactive”; for `CC(=O)Nc1ccn(C2COC(COC(=O)c3ccccc3)O2)c(=O)n1` (stereo not given) it is “inactive”.

In the case of `CC(C(=O)O)c1ccc(/C=C2\CCCCC2=O)cc1` (stereo not given), the Potency entry is “inactive”. Consider `O=C(Nc1ccccc1)c1cc([N+](=O)[O-])ccc1Cl`, for which the Potency result was “inactive”. For the compound `CC(C)C[C@H](NC(=O)[C@H](Cc1ccccc1)NC(=O)c1cnccn1)B(O)O`, the Potency result was “inactive”. Turning to `Nc1ccccc1Nc1ccccc1`, the Potency result was “inactive”.

With `CC(=O)Nc1ccccc1O`, the Potency result was “inactive”. In the case of `C=CC(C)CCC=C(C)C` (stereo not given), the Potency result was “inactive”. The entry for `NCCOCCOCCN` is “inactive”.

`CCOc1ccc(NC(C)=O)cc1N`: the Potency result is “inactive”.

With `O=C1OC(=O)C2CC=CCC12` (stereo not given), the Potency entry is “inactive”. Turning to `Cc1c(Cl)cccc1[N+](=O)[O-]`, the Potency entry was “inactive”. With `O=P(c1ccccc1)(c1ccccc1)c1ccccc1`, the Potency result was “inactive”.

As to `C/C(=C\C(C)CC(C)CC(C)C)C1CC(=O)OC1=O` (stereo not given), the Potency result was “inactive”. Regarding `O=c1[nH][nH]c2ccccc12`, the Potency result is “inactive”. Take `CC1(COc2ccc(CC3SC(=O)NC3=O)cc2)CCCCC1` (stereo not given): the Potency result is “inactive”.

For the compound `C[C@H](CN1CCCC1)C(=O)c1ccc(C(F)(F)F)cc1`, the Potency result is “inactive”.

For the compound `CCCCOC(=O)C(C)Oc1ccc(Oc2ccc(C(F)(F)F)cn2)cc1` (stereo not given), the Potency entry was “inactive”. Take `Clc1cccc(C(c2ccc3nc[nH]c3c2)n2ccnc2)c1` (stereo not given): the Potency result is “inactive”. In the case of `O=C(C1CCCCC1)N1CC(=O)N2CCCc3ccccc3C2C1` (stereo not given), the Potency result was “inactive”.

In the case of `CCCCOc1ccc(N)cc1`, the Potency entry is “inactive”. As to `CC(C)CCCCCCCOC(=O)c1ccc(C(=O)OCCCCCCCC(C)C)c(C(=O)OCCCCCCCC(C)C)c1`, the Potency result was “inactive”. `CCc1cnc(C(=O)O)c(C(=O)O)c1`: the Potency entry was “inactive”. Regarding `COc1ccc(/C=C/c2cc(OC)cc(=O)o2)cc1`, the Potency entry is “inactive”. Take `OCCCO`: the Potency entry was “inactive”. In the case of `CCCc1nc(C)c2c(=O)[nH]c(-c3cc(S(=O)(=O)N4CCN(CC)CC4)ccc3OCC)nn12`, the Potency entry is “inactive”. Take `Nc1ccc(-c2ccc(F)cc2)cc1`: the Potency entry was “inactive”. Regarding `CC(C)(Cc1c[nH]c2ccccc12)NCC(O)COc1ccccc1C#N` (stereo not given), the Potency result is “inactive”.
